High-throughput results: PubChem, National Center for Advancing Translational Sciences (NCATS)
This is a sample that favours compounds with a hit; in the whole collection about 3% have one here.
PLK1 PBD block: PLK1 (human) polo-box domain binding inhibition. P53350. Plk1 PBD binding of FITC phosphopeptide, fluorescence polarization. Potency, µM, for the others: max response, negative = inhibition, usual class: inhibitors. 360,000 compounds, 2.8% hits. AID 720504; also: potency is read from the fitted curve at half-maximal effect; series mostly up to about 57 µM; % is scaled to controls: 0 for no effect and ±100 for the full control effect; nearly all actives have a fitted effect of over 65% in size
USP1 inh: blocks the human USP1/UAF1 deubiquitinase complex; O94782; Potency, µM (series often up to 57.1 µM), for inactives: top-dose activity change, negative = inhibition, most hits filed as inhibitors; 390,000 compounds, 0.23% hits; recombinant USP1/UAF1, Ub-Rhodamine cleavage fluorescence; also: potency is read from the fitted curve at half-maximal effect; % is scaled to controls: 0 for no effect and ±100 for the full control effect; nearly all actives have a fitted effect of over 60% in size
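In this screen, compounds sit with the deubiquitinase complex (1nM) for 15 min at room temperature before Ub-Rho is added at 150nM final. Fluorescence rise is then followed for 6 reads every 60 seconds.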
GCN5L2 inh-1: GCN5L2 (KAT2A) acetyltransferase inhibition; Q92830; GCN5L2 HAT assay, ThioGlo1 CoA-SH fluorescence; Potency, µM (top dose mostly 58.9 µM), for inactives: top-dose activity change, negative = inhibition, hits mostly inhibitors; 390,000 compounds, 0.21% hits; AID 504327; also: potency is read from the fitted curve at half-maximal effect; % is scaled to controls: 0 for no effect and ±100 for the full control effect
Target sequence (Q92830 whole entry, looked up): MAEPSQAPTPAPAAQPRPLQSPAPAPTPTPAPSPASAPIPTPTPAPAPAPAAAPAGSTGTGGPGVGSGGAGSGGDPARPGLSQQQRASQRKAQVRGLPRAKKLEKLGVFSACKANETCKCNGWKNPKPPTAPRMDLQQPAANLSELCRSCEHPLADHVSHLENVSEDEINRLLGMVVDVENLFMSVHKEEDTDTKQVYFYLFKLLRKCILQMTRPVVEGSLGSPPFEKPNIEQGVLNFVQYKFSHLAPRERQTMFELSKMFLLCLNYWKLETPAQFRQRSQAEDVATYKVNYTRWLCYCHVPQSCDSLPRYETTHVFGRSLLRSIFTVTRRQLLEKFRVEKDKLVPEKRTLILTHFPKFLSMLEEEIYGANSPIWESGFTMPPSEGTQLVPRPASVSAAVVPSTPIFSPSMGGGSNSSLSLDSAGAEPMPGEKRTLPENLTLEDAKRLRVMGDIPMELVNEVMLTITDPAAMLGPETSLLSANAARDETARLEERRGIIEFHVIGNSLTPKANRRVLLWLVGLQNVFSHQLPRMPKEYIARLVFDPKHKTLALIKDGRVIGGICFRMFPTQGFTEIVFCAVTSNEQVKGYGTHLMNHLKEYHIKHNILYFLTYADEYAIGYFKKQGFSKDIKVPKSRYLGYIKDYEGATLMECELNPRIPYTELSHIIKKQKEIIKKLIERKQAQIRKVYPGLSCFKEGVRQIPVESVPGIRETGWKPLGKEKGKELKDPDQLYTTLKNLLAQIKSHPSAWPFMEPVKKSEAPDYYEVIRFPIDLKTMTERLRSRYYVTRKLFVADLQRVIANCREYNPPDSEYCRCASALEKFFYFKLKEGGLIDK
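GCN5L2 (20nM final) in 50mM HEPES, 0.1mM EDTA pH 7.5, 0.01% Tween-20 was preincubated 15 min at room temperature with compound, then given ThioGlo1 (50uM), H3(1-25) peptide (75uM) and acetyl-CoA (70uM); CoA-thiol fluorescence (Ex340/Em540) was read at 0 and 20 min.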
VDR inhibitor: inhibitors of human vitamin D receptor. P11473. VDR-SRC2-3 peptide fluorescence polarization, 2 h. 400,000 compounds, 0.93% hits. Potency, µM, without a hit: max response, negative = inhibition, hits mostly inhibitors; also: potency is read from the fitted curve at half-maximal effect; % is scaled to controls: 0 for no effect and ±100 for the full control effect
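Inhibition of the VDR/SRC2-3 peptide interaction is quantified by fluorescence polarization. Compounds (23 nl, pintool) incubate with the reagents for 2 hours at ambient room temperature.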
TSG101-PTAP inh: blocks PTAP/TSG101 interaction to inhibit HIV-1 budding; Q99816; Fluorescence polarization, FITC-PTAP peptide / Tsg101 binding; Potency, µM (doses to about 115 µM), for inactives: at the top dose activity change, negative = inhibition, usual class: inhibitors; 340,000 tested, under 10 active; AID 493005; active = well fitted inhibition curve with a large enough effect in the main read-out, with a control signal flat, not every such curve was filed as active; inconclusive = small, poorly fitted or top-dose-only effect, or effect the other way, or a change in a side signal; inactive = no such curve, though single readings can be large or run the other way; also: potency is read from the fitted curve at half-maximal effect; % of control where 0% means no effect
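Tsg101 binding domain (10 uM final) was mixed with compound and a FITC-labeled PTAP peptide (50 nM final) in HEPES pH 7.5 buffer with NaCl, Tween 20, EDTA and TCEP; fluorescence polarization was read after 20 min at r.t.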
GCN5L2 inh-2: confirmation of human GCN5L2 histone acetyltransferase inhibitors; AID 588347; GCN5L2 HAT, ThioGlo1 CoA fluorescence, 20 min; 140 compounds, 70% hits; Potency, µM, usual class: inhibitors; shares compounds with GCN5L2 inh-1
* hit, by the source's call; ? = inconclusive; . = no result shown. Unless noted, calls follow the shape of the dose curve; as a rule, active = well fitted curve in the direction sought with a large enough effect; inconclusive = small, poorly fitted or top-dose-only effect, or another doubt; inactive = no such curve, though single readings can be large; an effect the other way counts as inactive or inconclusive.

SMILES	PLK1 PBD block	USP1 inh	GCN5L2 inh-1	VDR inhibitor	TSG101-PTAP inh	GCN5L2 inh-2
CSS(=O)(=O)c1cccc2cccnc12	2.4µM*	-9%	8.9µM*	11µM*	-3%	5.8*
CN(C)c1ccc(-c2cc(NCc3cccnc3)ncn2)cc1	.	.	-26%	-3%	.	.
COc1ccc(OC)c(NC(=O)N2CC3CCCN3c3ccccc32)c1 (stereo unspecified)	.	-10%	-6%	15%	.	.
Cc1ccc(S(=O)(=O)/N=C2/C=C(Sc3ncn[nH]3)C(=O)c3ccccc32)cc1	0.75µM*	1µM*	22µM*	10µM*	-7%	1.3*
N#Cc1ccccc1NC(=O)CSc1ncn[nH]1	.	-24%	8%	-7%	.	.
COC(=O)c1scc2c(=O)cc(C(F)(F)F)[nH]c12	.	.	22µM*	-14%	-28%	36*
O=C(C1=NN(c2ccccc2)C2C(=O)N(c3cccc(Cl)c3)C(=O)C12)c1ccccc1 (stereo unspecified)	-26%	?	25µM*	-11%	?	36*
N=C1/C(=C/c2ccc(-c3cccc(C(=O)O)c3)o2)C(=O)N=C2SC=C(c3ccccc3)N12	15µM*	?	22µM*	-21%	4%	16*
Cc1ccc(C2=C(c3ccc([N+](=O)[O-])cc3)C(=O)OC2)cc1C	-5%	-14%	-9%	-18%	1%	.
O=C(CCCc1nc2ccccc2s1)NC1CCOC1=O (stereo unspecified)	10%	-3%	-1%	14%	1%	.
CCS(=O)(=O)c1ncc(Cl)c(C(=O)NCc2ccccc2)n1	.	-19%	-4%	-7%	.	.
Cc1nc(SCC(=O)c2ccc(F)cc2)n[nH]1	27µM*	-25%	22µM*	71µM*	-3%	?
CCC(C)Sc1ccc(-c2nc3ccccn3c2NCc2ccccc2)cc1OC (stereo unspecified)	3%	-24%	22µM*	8%	0%	?
COCCN(C(=O)COc1ccccc1C#N)c1c(N)n(Cc2ccccc2)c(=O)[nH]c1=O	-7%	-11%	0%	-2%	-6%	.
N#Cc1c(-c2cccs2)nc(SCc2ccc(Cl)cc2)[nH]c1=O	21µM*	?	25µM*	-5%	-18%	29*
COc1ccc(NC=O)c(C(=O)CCNC(C)=O)c1	.	.	0%	1%	.	.
Cc1ccc(S(=O)(=O)/N=C2/NC(=O)/C(=C/c3ccccc3)S2)cc1	?	-18%	-2%	?	-11%	.
Cc1ccc(S(=O)(=O)Oc2ccc(/C=C3/C(=N)N4C(=NC3=O)SN=C4S(C)(=O)=O)cc2)cc1	21µM*	?	?	?	-8%	10*
CCSc1ccccc1C(=O)Nc1ccc(S(=O)(=O)NC(C)=O)cc1	-24%	-25%	18µM*	9%	-4%	?
CCOC(=O)c1c(NC(=O)c2ccccc2Br)sc2c1CCc1ccccc1-2	6.7µM*	-18%	-14%	79µM*	-1%	.
CCc1ccc([C@@H]2CC=C(C(=O)O)[C@H](c3ccc(C(C)(C)C)cc3)N2S(=O)(=O)c2ccc(C)cc2)cc1	24µM*	?	18µM*	-24%	-14%	18*
c1ccc(CNc2nc(N3CCOCC3)nc(N3CCOCC3)n2)cc1	-6%	-15%	-4%	7%	-8%	.
CCOc1ccc2nc(SCC(=O)NCc3ccc(OC)c(OC)c3)[nH]c2c1	27µM*	-23%	-3%	?	-8%	.
NC(=O)C1CCN(C(=O)Cn2c(-c3cccs3)cc3ccccc32)CC1	.	-19%	-3%	6%	.	.
COc1cc(/C=C/C(=O)OCC(=O)Nc2ccc([N+](=O)[O-])cc2)ccc1O	-5%	0%	-4%	1%	-3%	.
SMILES	PLK1 PBD block	USP1 inh	GCN5L2 inh-1	VDR inhibitor	TSG101-PTAP inh	GCN5L2 inh-2
COc1ccc(NC(=O)Cn2c(SCc3ccc(C)cc3)nc3cccnc32)cc1OC	.	-13%	3%	18%	.	.
CC(=O)Nc1ccc(NC(=O)c2csnn2)cc1	.	-25%	-7%	11%	.	.
Cc1ccc(S(=O)(=O)N2[C@@H](c3ccc(C(C)(C)C)cc3)C(C(=O)O)=CC[C@H]2c2ccc(C(C)C)cc2)cc1	17µM*	?	14µM*	-7%	?	13*
COC(=O)c1sccc1NC(=O)CC1C(=O)NCCN1C(=O)c1c(F)cccc1Cl (stereo unspecified)	2%	-23%	?	-5%	-3%	?
COc1ccc(-c2ccc(C(C)=O)cc2)cc1C1C2C=CCCC2(C)C(=O)N1Cc1ccccc1 (stereo unspecified)	.	.	.	-11%	.	.
CN(C)c1ccc(Nc2cc(Cl)ncn2)cc1	-3%	-16%	-11%	7%	-4%	.
CCc1ccc(-n2cccc2/C=C2/C(=N)N3C(=NC2=O)SN=C3S(C)(=O)=O)cc1	13µM*	?	20µM*	?	-10%	?
CC(=O)n1cc(C(C[N+](=O)[O-])SCCN)c2ccccc21 (stereo unspecified)	5.3µM*	-23%	25µM*	22µM*	-2%	36*
CCOC(=O)c1ccc(Nc2nc3ccccc3n3c(C)nnc23)cc1	.	-12%	-13%	19%	.	.
COCCCn1c(=S)[nH]c2c(sc3ccccc32)c1=O	-19%	-6%	?	3%	-2%	.
CC(=O)N1c2ccccc2C2(O)N=C(C)SC12 (stereo unspecified)	5.3µM*	-23%	7.9µM*	?	0%	9.1*
CO[C@H]1O[C@H](CBr)[C@@H](OC(=O)c2ccccc2)[C@H](O)[C@H]1O	3%	-8%	.	-1%	-2%	.
CC(=O)Nc1ccc(C2=NN(c3ccccc3)C(c3ccccc3)C2)cc1 (stereo unspecified)	?	-22%	?	10%	-7%	36*
O=C(O)c1ccc(N2N=C(c3ccccc3)CC2c2ccccc2)cc1 (stereo unspecified)	?	-12%	16µM*	-22%	-6%	14*
COc1ccc(NC(=O)CSc2nc(-c3ccco3)cc(C(F)(F)F)n2)c(OC)c1	.	-24%	-2%	2%	.	.
CCn1cc(/C=C(\NC(=O)c2ccc(OC)c(OC)c2)C(=O)N2CCOCC2)c2ccccc21	27µM*	-22%	-6%	-25%	0%	.
N#C/C(=C\c1cccs1)C(=O)c1ccccc1Cl	1.5µM*	-28%	?	35µM*	0%	?
